Experimental data taken from PubChem BioAssay AID1159580 (chemical genetic matrix, 2015).
The campaign covered roughly 5,500 compounds. About 2,000 (36%) were called active. Not shown: some 18% with an inconclusive outcome. Cut-off read from the data, not from the text of the source: active = normalized growth mostly below about 0.91 (no sharp cut-off); inconclusive = no clear call, values can overlap the other calls; inactive = mostly above about 0.92. Some of the results follow. Where a SMILES comes first, the peptide text is derived from it.

Test: chemical genetic growth profiling, strain panel (AID 1159580);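 note: tested at 20 µM; growth read once vehicle control cultures reached saturation at 30 °C; 1 = growth at the plate median or of vehicle wells; lower values mean less growth of the strain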
Settings: growth OD
[1] = S. cerevisiae deletion strains, locus YBR021W, strain FUR4, stronger effect = lower value
[2] = S. cerevisiae deletion strains, locus YBR229C, strain ROT2, stronger effect = lower value
[3] = S. cerevisiae deletion strains, locus YCL029C, strain bik1, stronger effect = lower value
[4] = S. cerevisiae deletion strains, locus YDL035C, strain GPR1, stronger effect = lower value
[5] = S. cerevisiae deletion strains, locus YDL074C, strain BRE1, stronger effect = lower value
[6] = S. cerevisiae deletion strains, locus YDL101C, strain DUN1, stronger effect = lower value
[7] = S. cerevisiae deletion strains, locus YDL134C, strain PPH21, stronger effect = lower value
[8] = S. cerevisiae deletion strains, locus YDL185W, strain tfp1, stronger effect = lower value
[9] = S. cerevisiae deletion strains, locus YDL192W, strain arf1, stronger effect = lower value
[10] = S. cerevisiae deletion strains, locus YDR101C, strain arx1, stronger effect = lower value
[11] = S. cerevisiae deletion strains, locus YDR150W, strain NUM1, stronger effect = lower value
[12] = S. cerevisiae deletion strains, locus YDR162C, strain NBP2, stronger effect = lower value
[13] = S. cerevisiae deletion strains, locus YDR318W, strain mcm21, stronger effect = lower value
[14] = S. cerevisiae deletion strains, locus YDR388W, stronger effect = lower value
[15] = S. cerevisiae deletion strains, locus YDR502C, strain sam2, stronger effect = lower value
[16] = S. cerevisiae deletion strains, locus YEL061C, strain CIN8, stronger effect = lower value
[17] = S. cerevisiae deletion strains, locus YER110C, stronger effect = lower value
[18] = S. cerevisiae deletion strains, locus YER155C, strain BEM2, stronger effect = lower value
[19] = S. cerevisiae deletion strains, locus YER167W, strain BCK2, stronger effect = lower value
[20] = S. cerevisiae deletion strains, locus YGL078C, strain dbp3, stronger effect = lower value
[21] = S. cerevisiae deletion strains, locus YGL086W, strain mad1, stronger effect = lower value
[22] = S. cerevisiae deletion strains, locus YGL248W, strain PDE1, stronger effect = lower value
[23] = S. cerevisiae deletion strains, locus YGR078C, strain PAC10, stronger effect = lower value
[24] = S. cerevisiae deletion strains, locus YGR135W, strain pre9, stronger effect = lower value
[25] = S. cerevisiae deletion strains, locus YGR229C, strain SMI1, stronger effect = lower value
[26] = S. cerevisiae deletion strains, locus YGR252W, strain gcn5, stronger effect = lower value
[27] = S. cerevisiae deletion strains, locus YHR030C, strain SLT2, stronger effect = lower value
[28] = S. cerevisiae deletion strains, locus YHR079C, strain IRE1 (second series), stronger effect = lower value
[29] = S. cerevisiae deletion strains, locus YHR094C, strain hxt1, stronger effect = lower value
[30] = S. cerevisiae deletion strains, locus YHR129C, strain ARP1, stronger effect = lower value
[31] = S. cerevisiae deletion strains, locus YHR200W, strain rpn10, stronger effect = lower value
[32] = S. cerevisiae deletion strains, locus YIL066C, strain RNR3, stronger effect = lower value
[33] = S. cerevisiae deletion strains, locus YIL073C, strain SPO22, stronger effect = lower value
[34] = S. cerevisiae deletion strains, locus YIR030C, strain dcg1, stronger effect = lower value
[35] = S. cerevisiae deletion strains, locus YJL095W, strain BCK1, stronger effect = lower value
[36] = S. cerevisiae deletion strains, locus YJL134W, strain LCB3, stronger effect = lower value
[37] = S. cerevisiae deletion strains, locus YJL168C, strain set2, stronger effect = lower value
[38] = S. cerevisiae deletion strains, locus YJL187C, strain SWE1 (second series), stronger effect = lower value
[39] = S. cerevisiae deletion strains, locus YJR043C, strain POL32, stronger effect = lower value
[40] = S. cerevisiae deletion strains, locus YKL009W, strain mrt4, stronger effect = lower value
[41] = S. cerevisiae deletion strains, locus YKL068W, stronger effect = lower value
[42] = S. cerevisiae deletion strains, locus YKL085W, strain MDH1 (second series), stronger effect = lower value
[43] = S. cerevisiae deletion strains, locus YKL085W, strain MDH1, stronger effect = lower value
[44] = S. cerevisiae deletion strains, locus YKL190W, strain CNB1, stronger effect = lower value
[45] = S. cerevisiae deletion strains, locus YKR001C, strain vps1, stronger effect = lower value
[46] = S. cerevisiae deletion strains, locus YLR039C, strain RIC1, stronger effect = lower value
[47] = S. cerevisiae deletion strains, locus YLR058C, strain SHM2, stronger effect = lower value
[48] = S. cerevisiae deletion strains, locus YLR102C, strain apc9, stronger effect = lower value
[49] = S. cerevisiae deletion strains, locus YLR262C, strain YPT6, stronger effect = lower value
[50] = S. cerevisiae deletion strains, locus YLR268W, strain sec22, stronger effect = lower value
[51] = S. cerevisiae deletion strains, locus YLR330W, strain CHS5, stronger effect = lower value
[52] = S. cerevisiae deletion strains, locus YLR342W, strain FKS1 (second series), stronger effect = lower value
[53] = S. cerevisiae deletion strains, locus YLR371W, strain rom2, stronger effect = lower value
[54] = S. cerevisiae deletion strains, locus YLR418C, strain cdc73, stronger effect = lower value
[55] = S. cerevisiae deletion strains, locus YML016C, strain PPZ1, stronger effect = lower value
[56] = S. cerevisiae deletion strains, locus YML032C, strain rad52, stronger effect = lower value
[57] = S. cerevisiae deletion strains, locus YML124C, strain tub3, stronger effect = lower value
[58] = S. cerevisiae deletion strains, locus YMR078C, strain ctf18, stronger effect = lower value
[59] = S. cerevisiae deletion strains, locus YMR223W, strain ubp8, stronger effect = lower value
[60] = S. cerevisiae deletion strains, locus YMR307W, strain GAS1, stronger effect = lower value
[61] = S. cerevisiae deletion strains, locus YNL067W, strain RPL9B, stronger effect = lower value
[62] = S. cerevisiae deletion strains, locus YNL153C, strain GIM3, stronger effect = lower value
[63] = S. cerevisiae deletion strains, locus YNL233W, strain BNI4, stronger effect = lower value
[64] = S. cerevisiae deletion strains, locus YNL250W, strain rad50, stronger effect = lower value
[65] = S. cerevisiae deletion strains, locus YNL271C, strain bni1, stronger effect = lower value
[66] = S. cerevisiae deletion strains, locus YNL298W, strain CLA4, stronger effect = lower value
[67] = S. cerevisiae deletion strains, locus YNL307C, strain MCK1, stronger effect = lower value
[68] = S. cerevisiae deletion strains, locus YNL322C, strain KRE1, stronger effect = lower value
[69] = S. cerevisiae deletion strains, locus YNR052C, strain pop2, stronger effect = lower value
[70] = S. cerevisiae deletion strains, locus YOL006C, strain TOP1, stronger effect = lower value
[71] = S. cerevisiae deletion strains, locus YOL012C, strain htz1
[72] = S. cerevisiae deletion strains, locus YOL147C, strain pex11, stronger effect = lower value
[73] = S. cerevisiae deletion strains, locus YOR061W, strain CKA2, stronger effect = lower value
[74] = S. cerevisiae deletion strains, locus YOR069W, strain VPS5, stronger effect = lower value
[75] = S. cerevisiae deletion strains, locus YOR136W, strain idh2, stronger effect = lower value
[76] = S. cerevisiae deletion strains, locus YOR144C, strain elg1, stronger effect = lower value
[77] = S. cerevisiae deletion strains, locus YOR184W, strain ser1, stronger effect = lower value
[78] = S. cerevisiae deletion strains, locus YOR316C, strain cot1, stronger effect = lower value
[79] = S. cerevisiae deletion strains, locus YPL055C, strain LGE1, stronger effect = lower value
[80] = S. cerevisiae deletion strains, locus YPR119W, strain clb2, stronger effect = lower value
[81] = S. cerevisiae deletion strains, locus YPR141C, strain kar3, stronger effect = lower value
[82] = S. cerevisiae deletion strains, locus YPR163C, strain tif3, stronger effect = lower value
[83] = S. cerevisiae deletion strains, locus YPR167C, strain met16, stronger effect = lower value
[84] = S. cerevisiae deletion strains, strain wtn01, stronger effect = lower value
[85] = S. cerevisiae strains, strain wild type, stronger effect = lower value

Measured: normalized growth

NC(N)=NCCC[C@@H](NC(=O)[C@@H](N)Cc1ccc(O)cc1)C(=O)O
inactive: [1] 1.01 | [2] 1.01 | [3] 1.01 | [4] 1.02 | [5] 1.01 | [6] 1 | [7] 1.01 | [8] 1.01 | [9] 1.01 | [10] 0.996 | [11] 1.01 | [12] 1 | [13] 1.01 | [14] 1.01 | [15] 1.02 | [16] 1.01 | [17] 1.02 | [18] 1.01 | [19] 1.01 | [20] 1.01 | [21] 1 | [22] 1.01 | [23] 0.996 | [24] 1.01 | [25] 0.997 | [26] 0.99 | [27] 1.01 | [28] 1.01 | [29] 1.01 | [30] 1 | [31] 1.01 | [32] 1.01 | [33] 1.03 | S. cerevisiae deletion strains, locus YIL125W, strain kgd1, stronger effect = lower value 1.01 | [34] 1.01 | [35] 0.996 | [36] 1.01 | [37] 1.01 | [38] 1.01 | [39] 1.01 | [40] 0.997 | [41] 1.01 | [42] 1.01 | [43] 1.01 | [44] 1.01 | [45] 0.993 | [46] 1.03 | [47] 1.01 | [48] 1.01 | [49] 0.992 | [50] 1.01 | [51] 1.01 | [52] 1.02 | [53] 1.01 | [54] 1.02 | [55] 1 | [56] 1.02 | [57] 1.01 | [58] 1.01 | [59] 1.01 | [60] 0.979 | [61] 1.01 | [62] 0.993 | [63] 1.01 | [64] 0.998 | [65] 1.01 | [66] 1.01 | [67] 1.01 | [68] 1.01 | [69] 1.02 | [70] 1.03 | [71] 1.88 | [72] 1.01 | [73] 1.01 | [74] 1.01 | [75] 1 | [76] 1.01 | [77] 1.01 | [78] 1.01 | [79] 1 | [80] 1.01 | [81] 1.01 | [82] 1.02 | [83] 1.01 | [84] 0.999 | [85] 1

NCCCCC(N)C(=O)NC(Cc1ccc(O)cc1)C(=O)NC(CCCCN)C(=O)O (stereo not drawn) (H-Lys-Tyr-Lys-OH; configuration not given here)
inactive: S. cerevisiae deletion strains, locus YAL013W, strain DEP1, stronger effect = lower value 1.01 | [1] 1 | [2] 1.01 | [3] 0.983 | [4] 1.01 | [5] 1.06 | [6] 1.02 | [7] 1.01 | [8] 0.971 | [9] 0.984 | [10] 1.01 | [11] 0.999 | [12] 1.04 | [13] 0.983 | [14] 1.01 | [15] 1 | [16] 0.996 | [17] 0.987 | [18] 0.985 | [19] 0.995 | [20] 0.988 | [21] 0.963 | [22] 1.01 | [23] 1.04 | [24] 0.999 | [25] 1.05 | [26] 0.958 | [27] 0.996 | [28] 1 | [29] 0.982 | [30] 1.01 | [31] 0.984 | [32] 1.02 | [33] 0.948 | [34] 0.995 | [35] 1.07 | [36] 0.997 | [37] 1.02 | [38] 1.01 | [39] 0.996 | S. cerevisiae deletion strains, locus YJR075W, strain HOC1, stronger effect = lower value 1.1 | [40] 0.958 | [41] 0.987 | [42] 1.04 | [43] 1.04 | [44] 1.01 | [45] 0.979 | [46] 1.04 | [47] 0.999 | [48] 1 | [49] 1 | [50] 1.01 | [51] 0.987 | [52] 1.01 | [53] 0.983 | [54] 1.04 | [55] 1 | [56] 0.976 | [57] 0.99 | [58] 0.982 | [59] 0.981 | S. cerevisiae deletion strains, locus YMR263W, strain SAP30, stronger effect = lower value 1.05 | [60] 1.07 | [61] 1.04 | S. cerevisiae deletion strains, locus YNL128W, strain TEP1, stronger effect = lower value 1.05 | [62] 1.05 | [63] 1.04 | [64] 0.981 | [65] 0.99 | [66] 0.987 | [67] 0.993 | [68] 0.998 | [69] 0.99 | [70] 1.06 | [71] 0.771 | [72] 0.995 | [73] 1.01 | [74] 1 | [75] 0.998 | [76] 0.989 | [77] 0.966 | [78] 0.99 | [79] 1.11 | S. cerevisiae deletion strains, locus YPL241C, strain CIN2, stronger effect = lower value 1 | [80] 0.998 | [81] 1 | [82] 0.982 | [83] 0.997 | [84] 1.03 | [85] 1.01
